Reference: paper PMC5540273 (PLoS ONE, 2017)

The molecules below were run on T1, YSK1. Settings: concentration: 1 μM, replicates: in singlicate; n = 1.
T1 construct: gene STK25
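Note: KINOMEscan kinase panel screen.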

In order of falling “%Inh” value:
1. CN(c1ccc(NC(=O)Nc2cc(C(F)(F)F)ccc2F)cc1)c1ccnc(Nc2ccc(S(N)(=O)=O)cc2)n1 [GW809893]  100%
2. CNC(=O)c1ccccc1Nc1nc(Nc2ccc(N3CCOCC3)cc2)ncc1Cl.Cl [GSK1576028]  68%
3. CC(C)c1nc(-c2cccc(NS(=O)(=O)c3c(F)cccc3F)c2F)c(-c2ccnc(Nc3ccc(N4CCOCC4)nc3)n2)s1 [GSK2008607]  56%
4. O=C(Nc1cccc(-c2nn3ncccc3c2-c2ccnc(Nc3ccccc3)n2)c1)c1c(F)cccc1F [GSK198271]  20%
5. c1ccc(Oc2ccc(Nc3ccnc4cc(-c5ccc(CNCCN6CCOCC6)o5)ccc34)cc2)nc1 [GW567145]  2%
6. Nc1n[nH]c2cnc(-c3ccccc3)cc12 [SB-642124]  1%
7. O=C(Nc1ccccc1F)NC1CCN(c2ccnc(Nc3ccc(F)cc3)n2)CC1 [GSK1379800]  0%
8. Cl.c1ccc(-c2ccc3c(Nc4ccc5[nH]ccc5c4)ccnc3c2)nc1 [GW440138]  0%
9. COc1ccc(CNC(=O)NC2CCN(c3ccnc(Nc4ccc(F)cc4)n3)CC2)cc1 [GSK1379788]  0%
10. CN(C)Cc1ccc(-c2ccc3c(Nc4ccc(Oc5ccccn5)cc4)ccnc3c2)o1 [GW567148]  0%
11. CCS(=O)(=O)c1ccc(OC)c(Nc2nccc(-c3c(-c4cccc(NC(=O)c5c(F)cccc5F)c4)nn4ncccc34)n2)c1 [GSK326180]  0%
12. Cc1ccc(C)c(NC(=O)NC2CCN(c3ccnc(Nc4ccc(F)cc4)n3)C2)c1 (stereo not drawn) [GSK1379720]  0%
